# Results filed as inconclusive are left out. Entries that show only a call come without a potency. A number with no mark means an inactive call. Calls of active or inactive are those of the source. Calls follow the shape of the dose curve; as a rule, active = well fitted activation curve with a large enough effect in the signal ratio in the repeat runs (not every such curve was filed as active); inconclusive = weak or mixed curves; inactive = flat fitted curve, though single readings scatter; the % refers to the signal ratio.
# Test: qHTS assay to identify small molecule agonists of the hypoxia (HIF-1) signaling pathway (AID 1224846)
# Details: HRE-bla ME-180 cells, beta-lactamase ratio, 17 h; series mostly up to 76.8 µM
# Source text: U.S. Tox21 Program National Center for Advancing Translational Sciences [NCATS] NIH Chemical Genomics Center [NCGC] U.S. Environmental Protection Agency [EPA] National Institutes of Environmental Health Sciences [NIEHS] National Toxicology Program [NTP] U.S. Food and Drug Administration [FDA] Tox21 Assay Overview: Hypoxia-inducible factor-1 (HIF-1) is the major hypoxia-regulated transcription factor that controls cellular responses to low oxygen concentration. HIF-1 is composed of two subunits: hypoxia responsive HIF-1-alpha and constitutively expressed HIF-1-beta, which is also known as aryl hydrocarbon receptor nuclear translocator. During hypoxic conditions, HIF-1-alpha heterodimerizes with HIF-1-beta and translocates into the nucleus where the HIF-1 complex binds to the hypoxia-response element (HRE) and activates expression of target genes such as VEGF (vascular endothelial growth factor). The HIF-1 pathway is essential to normal growth and development, and is involved in the pathophysiology of cancer, inflammation, and ischemia. Using a beta-lactamase reporter-gene under control of the hypoxia response element, a cell-based assay [CellSensor(TM) HRE-bla ME-180 from Life Technologies, Carlsbad, CA] was used to measure hypoxia-induced signaling. Tox21 10K library compounds were measured for their ability to induce the reporter gene activity.
# Tox21 Assay Protocol Summary: HRE-bla ME-180 cells were dispensed at 2,000 cells per well in 6 uL of assay medium containing 0.5% dialyzed FBS into black wall/clear-bottom 1536-well plates using a Multidrop Combi (Thermo Scientific, Waltham, MA) dispenser. After the assay plates were incubated at 37C and 5% CO2 for 5 hrs, 23 nL of compounds dissolved in DMSO, positive controls or DMSO only was transferred to each well of the assay plate using a Pintool station (Kalypsys, San Diego, CA). The assay plates were incubated at 37C and 5% CO2 for 17 hrs. One uL of LiveBLAzerTM B/G FRET substrate (CCF4-AM) (Life Technologies) was added to each well using a Flying Reagent Dispenser (Aurora Discovery, San Diego, CA).
SMILES,Potency,activation
CCN(CC)c1ccc(C(=C2C=CC(=[N+](CC)CC)C=C2)c2cc(S(=O)(=O)O)ccc2S(=O)(=O)[O-])cc1,inactive,–
C[Si](C)(CCCN)O[Si](C)(C)CCCN,inactive,–
CC(CSC(=O)c1ccccc1)C(=O)N1C[C@@H](Sc2ccccc2)C[C@H]1C(=O)O (stereo not given in full),–,0.628% [at 15.8 µM]
CC(=O)[O][Al][O]C(C)=O,inactive,–
CN(Cc1ccc(C(C)(C)C)cc1)Cc1cccc2ccccc12,inactive,–
CN1C[C@H]2c3ccccc3Oc3ccc(Cl)cc3[C@@H]2C1,inactive,–
CC[N+](C)(CC)CCOC(=O)C(O)(c1ccccc1)C1CCCCC1 (stereo not given),inactive,–
CC(=O)NO,inactive,–
Cc1ccc(C(=O)Oc2ccc(C(O)CNC(C)(C)C)cc2OC(=O)c2ccc(C)cc2)cc1 (stereo not given),inactive,–
Nc1cccc([N+](=O)[O-])c1,inactive,–
CCC(CC)Nc1ccc(C)c(C)c1,inactive,–
CNC(=O)CN(CCN(CCN(CC(=O)[O-])CC(=O)NC)CC(=O)[O-])CC(=O)[O-].O.[Gd+3],inactive,–
O=CC1CC=CCC1 (stereo not given),inactive,–
CC/C=C\CCOC(=O)CC,inactive,–
Nc1ccccc1S(=O)(=O)c1ccccc1,inactive,–
Cc1cccc(C)c1NC(=O)CN(CC(=O)O)CC(=O)O,inactive,–
CCCCO,inactive,–
O=P(O)(OCc1ccccc1)OCc1ccccc1,inactive,–
OC[C@H]1O[C@@H](OCCc2ccc(O)cc2)[C@H](O)[C@@H](O)[C@@H]1O,inactive,–
O=C(OCCc1ccccc1)c1ccccc1,inactive,–

SMILES,Potency,activation
COc1ccc(S(=O)(=O)N2C(=O)[C@@](c3ccccc3OC)(N3C[C@H](O)C[C@H]3C(=O)N(C)C)c3cc(Cl)ccc32)c(OC)c1,inactive,–
CC(=O)OC[C@H]1O[C@@H](n2ncc(=O)[nH]c2=O)[C@H](OC(C)=O)[C@@H]1OC(C)=O,inactive,–
C=CC1CC2C=CC1C2 (stereo not given),inactive,–
Cc1cccc(C)c1OCC(=O)N[C@@H](Cc1ccccc1)[C@@H](O)C[C@H](Cc1ccccc1)NC(=O)[C@H](C(C)C)N1CCCNC1=O,inactive,–
CNCCCCOc1ccccc1Cc1ccccc1,inactive,–
O=C(NCCO[N+](=O)[O-])c1cccnc1,inactive,–
CCc1cc(C2=C(C(=O)O)N(c3ccccc3C(F)(F)F)S(=O)(=O)c3ccccc32)cc2c1OCO2,inactive,–
CCOC(=O)Cc1cccc2ccccc12,inactive,–
COc1cc2nc(Cl)nc(N)c2cc1OC,inactive,–
O=C(O)c1ccccc1Cl,inactive,–
CN(C)c1ccc(/C=C/c2ccc([N+](=O)[O-])cc2)cc1,–,-1.48% [at 7.01 µM]
COc1cc(Cl)ccc1Oc1ccc(Cl)cc1Cl,inactive,–
COc1cc2c(cc1OC)C(C(C(=O)N(CCc1ccc(OC)c(OC)c1OC)CCc1ccc(OC)c(OC)c1OC)c1ccccc1)=NCC2 (stereo not given),inactive,–
COS(=O)(=O)C(F)(F)F,inactive,–
CCN(CC)c1ccc2c(-c3ccccc3C(=O)O)c3ccc(=[N+](CC)CC)cc-3oc2c1,inactive,–
CC(C)(CO)[N+](=O)[O-],inactive,–
CN(C)CCN(Cc1ccsc1)c1ccccn1,inactive,–
COc1ccc(C)cc1[N+](=O)[O-],inactive,–
CCOCC(O)COc1ccc(NC(=O)CC[S+](C)C)cc1 (stereo not given),inactive,–
COCC(C)OC(C)=O (stereo not given),inactive,–

# From PubChem BioAssay (Tox21)
